Screening data from PubChem BioAssay.
Rows were chosen to be rich in hits. Some 3.2% of all compounds tested hit in one or more screens of this group.
Mtb FBA inh: Mtb FBA enzyme inhibitors, primary screen, biochemical, fluorescence, strain H37Rv | purified M. tuberculosis FBA, fluorescence read-out | inhibition, % at 1 µM | 360,000 tested, 2.3% active | AID 588726, 2011; in the data active = inhibition above about 27%;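 also: 0% = vehicle and 100% = reference inhibitor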
Target sequence (P9WQA3 whole entry, looked up): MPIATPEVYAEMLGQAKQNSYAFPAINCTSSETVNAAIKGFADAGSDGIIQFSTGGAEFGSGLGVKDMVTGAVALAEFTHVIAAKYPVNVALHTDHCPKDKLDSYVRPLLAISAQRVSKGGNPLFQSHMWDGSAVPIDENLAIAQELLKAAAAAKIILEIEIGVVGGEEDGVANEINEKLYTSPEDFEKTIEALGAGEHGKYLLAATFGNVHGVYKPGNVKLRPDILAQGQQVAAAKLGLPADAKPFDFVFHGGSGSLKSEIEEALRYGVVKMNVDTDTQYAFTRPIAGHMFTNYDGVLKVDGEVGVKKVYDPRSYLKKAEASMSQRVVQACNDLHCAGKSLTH
Mtb betalactam: beta-lactam sensitization of Mtb H37Rv, H37Rv. M. tuberculosis H37Rv growth with meropenem, percent inhibition. inhibition, % at 25 µM. 330,000 tested, 0.27% active. AID 434955, 2010; call rule not given here;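 also: growth measured after seven days incubation then overnight dye step; 0% = bacteria only wells and 100% = bacteria with antibiotic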
SSB-PriA inh: inhibitors of Klebsiella pneumoniae PriA binding to SSB C-terminal tail, primary screen, biochemical, AlphaScreen; PriA–SSB C-terminal tail interaction (Klebsiella pneumoniae); AlphaScreen SSBct-PriA binding, biotinylated peptide; inhibition, % at 33 µM; 430,000 tested, 0.6% active; AID 1272365, 2023; in the data active = inhibition mostly above about 37%, no sharp cut-off; inactive = mostly below about 20%;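 also: plate controls were negative control peptide for no effect and reference peptide for full effect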
GDH-TPI counter: GDH-TPI coupling enzyme inhibitors, primary screen, artefact control for M. tuberculosis FBA inhibitor project, biochemical, absorbance, full deck; GDH-TPI coupled enzyme counterscreen, NADH absorbance; inhibition, % at 4.8 µM; 360,000 tested, 1.2% active; in the data active = inhibition above about 30%;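 also: 0% = DMSO wells and 100% = wells lacking the enzyme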
Mtb UGM inh: M. tuberculosis UGM enzyme inhibitors, primary screen, biochemical, fluorescence polarization, single point; UDP-galactopyranose mutase (Mycobacterium tuberculosis (strain ATCC 25618 / H37Rv)), …; purified UGM, fluorescence polarization probe displacement; inhibition, % at 10 µM; 320,000 tested, 0.06% active; AID 504406, 2011; in the data active = inhibition above about 10%, passing the limit was not always enough
Rv3671c protease: Rv3671c serine protease inhibitors, primary screen, biochemical, fluorescence polarization, M. tuberculosis H37Rv | inhibition, % at 5.96 µM | 320,000 tested, 0.048% active | AID 2606, 2010; in the data active = inhibition above about 38%;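 also: extracellular domain of Rv3671c used as enzyme; 0% = enzyme with DMSO and 100% = no enzyme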
Target sequence (P9WHR9 whole entry, looked up, the tested form may be a part): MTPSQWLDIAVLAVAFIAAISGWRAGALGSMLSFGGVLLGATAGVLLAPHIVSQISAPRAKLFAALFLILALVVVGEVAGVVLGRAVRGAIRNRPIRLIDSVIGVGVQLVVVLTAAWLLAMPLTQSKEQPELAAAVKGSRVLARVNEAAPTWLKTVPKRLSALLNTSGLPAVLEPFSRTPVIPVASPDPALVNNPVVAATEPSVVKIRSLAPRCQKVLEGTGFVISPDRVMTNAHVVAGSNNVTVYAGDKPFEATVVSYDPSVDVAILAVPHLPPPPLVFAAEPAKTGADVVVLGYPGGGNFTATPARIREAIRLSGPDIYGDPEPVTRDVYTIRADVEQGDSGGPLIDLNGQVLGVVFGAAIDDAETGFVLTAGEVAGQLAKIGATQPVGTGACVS
Starred values were filed as active, the others as inactive; i = inactive; . = no result given; + = active, no number.

SMILES | Mtb FBA inh | Mtb betalactam | SSB-PriA inh | GDH-TPI counter | Mtb UGM inh | Rv3671c protease
CC1=CS/C(=C(/C#N)C(=O)NCc2ccco2)N1c1ccccc1 | -0.5 | -5.9 | -12.2 | 51.4* | 1.7 | 2.3
CCOc1ccc2nc(NC(=O)c3cc(=O)c(OC)co3)sc2c1 | . | . | -4.0 | . | . | .
COc1cc(OC)c(OC)cc1C=Cc1ccc2ccccc2n1 | 7.2 | . | . | 31.0* | . | .
O=C(CCNc1ccc(Cc2ccncc2)cc1)c1ccc([N+](=O)[O-])cc1 | 0.5 | 100.2 | 46.9* | 1.6 | 0.3 | 1.6
COc1ccc(N2CC(C(=O)Nc3nnc(-c4ccnn4C)o3)CC2=O)cc1 (stereo not given) | . | . | 71.0* | . | . | .
Cc1cc(C(=O)NN=Cc2cc([N+](=O)[O-])ccc2O)c2ccccc2n1 | . | . | -17.1 | . | . | .
O=S(=O)(NCCn1ccc(-c2ccccn2)n1)C1CCCCC1 | . | . | 0.0 | . | . | .
CN(C)c1nccc(CNC(=O)C(c2ccccc2)c2ccccc2)n1 | . | . | -1.0 | . | . | .
C=CCN1C(=O)C(C)(C)COc2cc(NC(=O)C34CC5CC(CC(C5)C3)C4)ccc21 | . | . | 12.0 | . | . | .
CCC(=O)N(C)CCc1cc2c(c(OC)c1/C=N/Nc1ccc(C(=O)O)cc1)OCO2 | -2.4 | -0.8 | i | 50.6* | 2.8 | -5.8
O=C(COc1ccc2ccccc2c1)N[C@@H](C(=O)O)c1ccc(O)cc1 | 8.4 | 7.7 | 39.9* | 8.6 | 0.8 | -9.8
Cc1cc(NC(=O)COC(=O)c2nccnc2N)n(-c2ccccc2)n1 | 128.9* | -3.5 | -14.2 | 12.9 | -3.4 | 3.0
O=C(NNS(=O)(=O)c1ccc(F)cc1)c1ccccc1 | 146.7* | 2.6 | -2.2 | 10.4 | 0.2 | -2.1
Cc1ccccc1NC1=CC(=NS(=O)(=O)c2ccc(C(=O)O)cc2)c2ccccc2C1=O | . | . | 17.0 | . | . | .
Oc1ccc(/C=N/Nc2ncnc3nc[nH]c23)cc1 | -0.7 | -1.7 | . | 74.0* | -0.6 | 8.8
COc1ccc(Cl)cc1N1CC(c2nc(-c3ccc4c(c3)OCO4)no2)CC1=O (stereo not given) | . | . | -14.0 | . | . | .
CC1(C)Oc2ccc3ccc(=O)oc3c2C(=CNNC(N)=O)C1=O | . | . | -11.1 | . | . | .
O=C(Nc1nc(-c2ccc(Cl)cc2)cs1)c1cc(Cl)ccc1[N+](=O)[O-] | . | . | 56.5 | . | . | .
CC(C)c1ccc(NC(=O)C(=O)NCc2ccc(Cl)cc2)cc1 | . | . | -21.0 | . | . | .
COc1ccccc1/C=C1\SC(=O)N(CC(=O)N(C)C2CCS(=O)(=O)C2)C1=O (stereo not given) | -0.8 | 3.8 | 9.1 | 31.0* | -1.8 | 7.0
O=C(Cc1cccs1)NC(Cc1c[nH]c2ccccc12)C(=O)O (stereo not given) | -0.9 | 3.4 | -1.1 | 0.7 | 0.3 | -3.4
COc1ccc(/C=C2\Oc3cc(OCC(=O)N4CCC[C@H]4C(=O)O)ccc3C2=O)cc1OC | 0.8 | -0.7 | -6.7 | 18.6 | 0.1 | 2.4
O=C(/C(=C(\O)c1ccccc1)c1nc2ccccc2[nH]1)c1ccccc1 | 2.4 | 53.3 | -4.3 | 39.7* | -2.1 | 4.0
COc1ccc(SCCC(=O)Nc2nc(C)c(C(C)=O)s2)cc1 | . | . | -1.0 | . | . | .
CC(Cc1ccccc1)=NNC(=O)CNC(=O)c1ccccc1Cl | . | . | -6.4 | . | . | .
SMILES | Mtb FBA inh | Mtb betalactam | SSB-PriA inh | GDH-TPI counter | Mtb UGM inh | Rv3671c protease
CCOC(=O)C(/C=C(\C#N)C(=O)OCC)=C(/N)N1CCN(c2ccccc2)CC1 | 0.1 | -9.4 | . | 36.2* | 3.3 | 3.7
CCOC(=O)c1c(NC(=S)NC(NC(=O)/C=C/c2ccccc2)C(Cl)(Cl)Cl)sc2c1CCCC2 (stereo not given) | . | . | -5.0 | . | . | .
Cc1cccc(-n2ncc3c(N)ncnc32)c1 | 10.7 | 3.1 | -24.2 | 2.9 | 2.9 | -4.0
Nc1ccc2cc3ccccc3cc2c1 | 5.9 | . | 4.0 | 4.9 | . | .
CC(Sc1nc2ccccc2s1)C(=O)Nc1nnc(-c2ccccc2Cl)s1 (stereo not given) | . | . | -1.0 | . | . | .
COc1ccc(-c2ccc(N3CCCC(C(=O)N4CCN(C(=O)c5ccco5)CC4)C3)nn2)cc1 (stereo not given) | . | . | -6.0 | . | . | .
CCOC(=O)c1cc2c(=O)n3ccccc3nc2n(CCCOC)c1=NC(C)=O | + | 1.4 | 2.6 | 18.6 | 3.2 | -0.1
CCOc1ccc(NC(=S)NN(C)C(=S)Nc2ccc(OCC)cc2)cc1 | 0.1 | 99.9 | 40.2* | 3.0 | -3.3 | -0.2
COc1ccccc1OCC(=O)Nc1ccc2c(c1)N(C(=O)c1ccco1)CC2 | . | . | 13.0 | . | . | .
Cc1ccc(NCc2ccc(O)c3ncccc23)cc1C | 1.9 | 1.5 | 40.9* | 1.9 | -2.2 | 1.4
C=C(C)Cn1c2ccc(NC(=O)NCC)cc2c(=O)n1C | + | . | . | 7.1 | . | .
COc1ccc2cc(CO)n(C)c2c1 | 0.8 | 92.2 | 28.4 | 5.9 | -1.7 | 2.8
CC(=O)Nc1sc(N/N=C\c2ccc(O)cc2)nc1-c1cccs1 | -0.5 | 65.0 | . | 43.9* | -1.1 | 0.2
CCOC(=O)N1CCN(c2c(-c3ccc(C)cc3)c(=O)c2=O)CC1 | 2.0 | 9.1 | -23.2 | 34.3* | -0.4 | -6.7
Cc1cc(C=NNC(N)=O)c(C)n1-c1ccc(F)cc1 | . | . | 4.3 | . | . | .
Cc1c(Br)c(=O)oc2c(Br)c(O)c(O)cc12 | 9.6 | -1.1 | 0.3 | -2.6 | 3.2 | 24.5
COc1ccc2c(c1OC)C(=O)OC2Nc1cccc(C)c1 (stereo not given) | . | . | 2.0 | . | . | .
O=C(CN1CCN(C2CCCCC2)CC1)Nc1ccccc1-c1ccccc1 | 0.3 | -1.6 | 5.0 | 3.2 | -2.2 | -0.4
Cc1ccccc1C(=O)NCCSc1c(-c2ccccc2)[nH]c2ccccc12 | . | . | 0.0 | . | . | .
CC(O)Cc1nsc(NC(=O)c2ccc(Br)o2)n1 (stereo not given) | -0.9 | -5.2 | -6.3 | 42.0* | -1.1 | -0.1
Nc1ccc2c(C(F)(F)F)cc(C(F)(F)F)nc2n1 | + | -1.5 | -4.9 | 11.9 | 0.4 | -0.1
CCOC(=O)N1CCN(C(=O)c2cccn3c(=O)c4c5c(sc4nc23)CCCC5)CC1 | 4.8 | 6.0 | -15.8 | 11.7 | -0.4 | -1.9
CNC(=S)N(CCc1ccccc1)Cc1cc2cc(OC)c(OC)cc2[nH]c1=O | 11.7 | 10.1 | 7.7 | 23.6 | -0.2 | 4.7
O=C(NC(=S)N1CCN(c2ccc(Cl)cc2[N+](=O)[O-])CC1)c1cccs1 | -0.3 | 52.2 | 38.9* | -4.9 | 3.0 | 10.2
CCOP(=O)(OCC)c1nc(-c2ccc(OC)cc2)oc1N1CCOCC1 | 173.5* | 3.5 | -10.4 | 11.1 | -1.5 | 5.1
SMILES | Mtb FBA inh | Mtb betalactam | SSB-PriA inh | GDH-TPI counter | Mtb UGM inh | Rv3671c protease
O=C(O)c1ccc(/C=C(\c2nc3ccccc3[nH]2)c2nc3ccccc3s2)cc1 | -0.7 | -0.4 | -0.5 | 65.0* | -0.2 | -1.9
O=C(O)c1cc(-c2cccc(Cl)c2)nc2nc(N3CCCCC3)sc12 | + | 3.3 | -16.2 | 18.3 | 2.6 | -5.3
C#CCn1c(=NC(=O)c2ccc(S(=O)(=O)N3CCc4ccccc4C3)cc2)sc2cc(S(N)(=O)=O)ccc21 | 10.5 | -0.3 | -12.5 | 48.1* | 0.1 | -66.0
O=C(Nc1ccc(CN2CCN(c3ccccn3)CC2)cc1)Nc1ccc2c(c1)OCO2 | . | . | 50.0* | . | . | .
CC(/C=N/NC(=O)c1cccs1)=C\c1ccccc1 | -2.7 | 9.4 | . | 32.3* | -0.6 | -3.4
CSc1ccc(NC(=O)NCc2ccccc2)cc1 | -0.5 | -5.4 | -10.1 | -3.4 | 0.3 | -0.9
O=C(COc1ccc2c3c(c(=O)oc2c1)CCC3)Nc1ccc(CCO)cc1 | 8.9 | 7.6 | 0.8 | 9.6 | -1.7 | -5.0
Cc1ccsc1C(=O)N1CCN(S(=O)(=O)c2cccc(F)c2)CC1 | 2.3 | -4.4 | 1.1 | -9.8 | 0.4 | 4.3
